This passage reports growth results from PubChem BioAssay (NCI).

Several values for one entry are separate records, joined by “and”; a condition that tells them apart may be missing. Equal entries are not always repeated. About 83,000 compounds went through this panel and 20% of them were active in at least one assay; those are over-represented in the sample as a whole.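 Activity criterion: percent growth below 10, measured after cells in 96-well plates were exposed to a single compound concentration for 48 hours.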 Activity calls are given as the source filed them.

The test deals with MDA-MB-468 breast. The test can be described thus: NCI-60 one-dose screen, 48 h (100 = growth as untreated, 0 = no growth, -100 = all killed).

For `CC(C)(C)NCC(O)c1ccccc1Cl` (configuration not stated), the growth (10 µM unless noted) was -12.6% (active). As to `COc1ccc(C/C(C)=C(\c2ccc(OCCN3CCOCC3)cc2)c2ccc(OC(=O)Cc3ccccc3)cc2)cc1`, the growth (10 µM unless noted) was -33.4% (active). Still for that read-out and setting: the result for `O=[N+]([O-])/C=C\c1ccc(Cl)c(Cl)c1` reads 12.4% (inactive); that for `ClC1OC(Cl)(Cl)C(Cl)(Cl)OC1(Cl)Cl` (configuration not stated), 105% (inactive). With `CN(C)C(=O)Oc1ccccc1`, for the setting “10 µM unless noted”, the growth is 113% (inactive). `COC(=O)CC12CC(NC(=O)c3csc([C@@H](C[C@H](C(C)C)N(C)C(=O)[C@@H](NC(=O)[C@H]4CCCCN4C)C(C)C)OC(C)=O)n3)(C1)C2`: the growth (10 µM unless noted) is 38.6% (inactive).

For `CC1=C(CN(O)C(N)=O)C2=C(C)C3(CC3)[C@](C)(O)C(=O)C2=C1`, for the setting “10 µM unless noted”, the growth is -65.6% (active). Still for that read-out and setting: the value for `O=[N+]([O-])/C=C/c1ccc(Cl)cc1[N+](=O)[O-]` was -55.9% (active); that for `S=P(NC1CCCCC1)(N1CC1)N1CC1` was 103% (inactive). For the compound `N#CC(N)c1ccccc1` (configuration not stated), under “10 µM unless noted”, the growth is 98.9% (inactive).

Turning to `Cc1ccccc1O`, under “10 µM unless noted”, the growth is 103% (inactive).

As to `CC(C)COC(=O)Cc1ccccc1`, the growth (10 µM unless noted) was 101% (inactive). On to `CC1(C)N=C(N)N=C(N)N1c1cccc(CCCCc2ccc(Cl)c(S(=O)(=O)F)c2)c1`, for which the growth (10 µM unless noted) is 75.8% (inactive). Still for that read-out and setting: the result for `Cc1ccc(C[As+](c2ccccc2)(c2ccccc2)c2ccccc2)cc1` reads -24.3% (active); that for `ClCCN(CCCl)c1nc(Cl)c(C2CC(c3ccc(Cl)cc3)=NN2c2cc(Cl)cc(Cl)c2)s1` (configuration not stated), 112% (inactive); that for `O=[As]c1ccc(C(=O)c2ccc(Oc3ccccc3)cc2)cc1` (configuration not stated), -85.6% (active). On the same count and under the same terms, the value for `Cc1cc(N(CCCl)CCCl)ccc1C=Nc1cccnc1` was -74.8% (active). With `Nc1ccc(S(=O)(=O)F)cc1`, for the setting “10 µM unless noted”, the growth was 107% (inactive).

With `CN(C)[C@@H]1C(=O)C(C(N)=O)=C(O)[C@@]2(O)C(=O)C3=C(O)c4c(O)ccc(Cl)c4[C@@](C)(O)[C@H]3C[C@@H]12`, under “10 µM unless noted”, the growth was 105% (inactive) and 101% (inactive).

On to `O=C(O)C(Cl)(Cl)C(F)(F)F`, for which the growth (10 µM unless noted) was 106% (inactive). The same measure, in the same setting: the result for `C[C@]12CCc3sc(Nc4ccc(O)cc4)nc3C1=CC[C@@H]1[C@@H]2CC[C@]2(C)C(=O)CC[C@@H]12` reads -36.9% (active); that for `C/C(=C\C(=O)O[C@H]1[C@@H]2[C@H](C)CC[C@H]2[C@]2(C)O[C@@]1(C1CCCCC1)C[C@H]2OC(=O)CO)c1ccccc1`, 28% (inactive); that for `C[C@]12C[C@@H](CO)[C@H](O)C[C@@H]1CC[C@@H]1[C@@H]2CC[C@]2(C)[C@@H](O)CC[C@@H]12`, 106% (inactive). For `COc1ccc(/C=C(/C(=O)N2CCCC2)c2cc(OC)c(OC)c(OC)c2)cc1N`, the growth (10 µM unless noted) was -4.72% (active). As to `CCCC(C)(C)c1ccc2c(c1)OC(C)(C)[C@@H]1CC=C(C)C[C@@H]21`, under “10 µM unless noted”, the growth was 97.6% (inactive). As for `CC[C@H](C)[C@H](NC(=O)[C@H]1CCCCN1C)C(=O)N(C)[C@H](CC(=O)c1nc(C(=O)N[C@@H](Cc2ccccc2)C[C@H](C)C(=O)O)cs1)C(C)C`, the growth (10 µM unless noted) was 62.3% (inactive).

Turning to `Cn1cc(-c2csc(-c3cn(CCCCN4CCOCC4)c4ccc(F)cc34)n2)c2cccnc21`, the growth (10 µM unless noted) was 65% (inactive).

In the case of `O=C1c2ccccc2C(=O)N1N1CC1c1ccccc1` (configuration not stated), the growth (10 µM unless noted) was 104% (inactive). In the case of `CC(=O)OCC1OC([S-])C(OC(C)=O)C(OC(C)=O)C1OC(C)=O.[Au+].c1ccc(CN2[CH-]N(Cc3ccccc3)C(c3ccccc3)=C2c2ccccc2)cc1`, the growth runs as follows: (4.75 µM) -23.8% (active); (10 µM) -41.9% (active). As to `S=C(SSC(=S)N1CCCCC1)N1CCCCC1`, the growth (10 µM) was 98.1% (inactive) and the growth (100 µM) is -62.8% (active).
